According to PubChem BioAssay (NCI):
The panel holds about 83,000 compounds, 20% with a hit somewhere; the sample as a whole holds those more often.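 In brief: 96-well plates, 48 h treatment, single concentration, percent growth endpoint.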 Calls of active or inactive are those of the source. Rule for the calls: active = growth percent below 10; inactive = the rest.

What was measured:
Assay in all cases: NCI-60 one-dose screen, 48 h (100 = growth as untreated, 0 = no growth, -100 = all killed)
Settings in all cases: 10 µM unless noted
HCT-15 colon = tested on: HCT-15 colon
HT29 colon = tested on: HT29 colon
SNB-19 CNS = tested on: SNB-19 CNS
U251 CNS = tested on: U251 CNS
PC-3 prostate = tested on: PC-3 prostate
SK-MEL-5 melanoma = tested on: SK-MEL-5 melanoma
UACC-62 melanoma = tested on: UACC-62 melanoma
LOX IMVI melanoma = tested on: LOX IMVI melanoma
SK-MEL-28 melanoma = tested on: SK-MEL-28 melanoma
SK-MEL-2 melanoma = tested on: SK-MEL-2 melanoma
SN12C renal = tested on: SN12C renal
UO-31 renal = tested on: UO-31 renal
TK-10 renal = tested on: TK-10 renal
ACHN renal = tested on: ACHN renal
CAKI-1 renal = tested on: CAKI-1 renal
A498 renal = tested on: A498 renal
MOLT-4 leukemia = tested on: MOLT-4 leukemia
EKVX NSCLC = tested on: EKVX NSCLC
CCRF-CEM leukemia = tested on: CCRF-CEM leukemia

Measured: growth

Brc1ccc(-c2[nH]ncc2-c2c[nH]c3ccccc23)cc1
inactive: HCT-15 colon 94.9% | HT29 colon 109% | SNB-19 CNS 97% | U251 CNS 93.9% | PC-3 prostate 77.4% | SK-MEL-5 melanoma 100% | UACC-62 melanoma 91.7% | LOX IMVI melanoma 89.7% | SK-MEL-28 melanoma 107% | SK-MEL-2 melanoma 109% | SN12C renal 88.5% | UO-31 renal 57.4% | TK-10 renal 129% | ACHN renal 96.5% | CAKI-1 renal 86.7% | A498 renal 65.1% | MOLT-4 leukemia 70.3%

COc1ccc(C2CC(c3ccc(OC)cc3OC)=NN2c2ccc(S(N)(=O)=O)cc2)cc1 (stereo not drawn)
inactive: HCT-15 colon 75% | HT29 colon 71.8% | SNB-19 CNS 85.7% | U251 CNS 79.3% | PC-3 prostate 56% | SK-MEL-5 melanoma 91.6% | UACC-62 melanoma 77.2% | LOX IMVI melanoma 101% | SK-MEL-28 melanoma 125% | SK-MEL-2 melanoma 94.6% | EKVX NSCLC 87.5% | SN12C renal 90.8% | UO-31 renal 86.8% | ACHN renal 107% | A498 renal 102% | CCRF-CEM leukemia 75.5% | MOLT-4 leukemia 61.8%

Cn1cnc2c(N3CCN(C(=O)OCc4ccc5c(Cl)cc(Cl)c(O)c5n4)CC3)nc(Cl)nc21
inactive: HCT-15 colon 30.5% | HT29 colon 113% | SNB-19 CNS 60.3% | U251 CNS 38.6% | PC-3 prostate 54.8% | SK-MEL-5 melanoma 41.6% | UACC-62 melanoma 53.7% | LOX IMVI melanoma 44.5% | SK-MEL-28 melanoma 68.5% | SK-MEL-2 melanoma 81% | EKVX NSCLC 66.9% | SN12C renal 63% | TK-10 renal 96% | ACHN renal 48.4% | CAKI-1 renal 63.8% | A498 renal 62.7% | CCRF-CEM leukemia 37.6% | MOLT-4 leukemia 59.5%

O=C(Nc1cccc(-n2cc(-c3ccncc3)c(-c3ccc(Cl)c(O)c3)n2)c1)Nc1cccc(C(F)(F)F)c1
active: PC-3 prostate 4.28% | SK-MEL-5 melanoma -25.5% | SK-MEL-2 melanoma -25.7%
inactive: HCT-15 colon 18.2% | HT29 colon 77.8% | SNB-19 CNS 32.5% | U251 CNS 15.8% | UACC-62 melanoma 10.4% | LOX IMVI melanoma 23.8% | SK-MEL-28 melanoma 29.4% | SN12C renal 14.6% | UO-31 renal 24.8% | TK-10 renal 21.9% | ACHN renal 11.2% | CAKI-1 renal 30.1% | A498 renal 17.7% | CCRF-CEM leukemia 10.6% | MOLT-4 leukemia 12.5%

O=S(=O)(NCCCNc1nccc(-n2ccc3cccnc32)n1)c1ccc(Br)cc1
inactive: HCT-15 colon 102% | HT29 colon 107% | SNB-19 CNS 102% | U251 CNS 106% | PC-3 prostate 96.5% | SK-MEL-5 melanoma 101% | UACC-62 melanoma 99.5% | LOX IMVI melanoma 96.3% | SK-MEL-28 melanoma 108% | SK-MEL-2 melanoma 108% | EKVX NSCLC 93% | SN12C renal 102% | TK-10 renal 121% | ACHN renal 108% | CAKI-1 renal 94.2% | A498 renal 102% | CCRF-CEM leukemia 102% | MOLT-4 leukemia 100%

Cc1cc(C)n(-c2nnc3n2N=C(c2ccc(-c4ccccc4)cc2)CS3)n1
inactive: HCT-15 colon 36% | SNB-19 CNS 66.9% | U251 CNS 37.3% | PC-3 prostate 36.4% | SK-MEL-5 melanoma 28.2% | UACC-62 melanoma 40.5% | LOX IMVI melanoma 35.2% | SK-MEL-28 melanoma 52.7% | SN12C renal 53.4% | UO-31 renal 46.6% | TK-10 renal 50.6% | ACHN renal 54.8% | A498 renal 20.4%
active: HT29 colon 6.89% | SK-MEL-2 melanoma -12.1%

CC(O)CN1CCCCC1 (stereo not drawn)
inactive: HCT-15 colon 107% | HT29 colon 92.3% | SNB-19 CNS 100% | U251 CNS 99.6% | PC-3 prostate 102% | SK-MEL-5 melanoma 105% | UACC-62 melanoma 101% | LOX IMVI melanoma 101% | SK-MEL-28 melanoma 109% | SK-MEL-2 melanoma 113% | EKVX NSCLC 105% | SN12C renal 96.8% | TK-10 renal 110% | ACHN renal 108% | CAKI-1 renal 95.7% | A498 renal 94.5%

N/C(=N\C(N)=N\c1nc2ccccc2s1)c1ccncc1
inactive: HCT-15 colon 35.3% | HT29 colon 27.7% | SNB-19 CNS 69.5% | U251 CNS 71% | PC-3 prostate 73.9% | SK-MEL-5 melanoma 59% | UACC-62 melanoma 44.6% | LOX IMVI melanoma 55.8% | SK-MEL-28 melanoma 66.9% | SK-MEL-2 melanoma 41% | EKVX NSCLC 78.9% | SN12C renal 72.6% | UO-31 renal 64.2% | ACHN renal 75.8% | CAKI-1 renal 44.9% | CCRF-CEM leukemia 63% | MOLT-4 leukemia 45.2%

Cc1csc(NC(c2ccccc2)c2c(C)nc3ccccn23)n1 (stereo not drawn)
inactive: HCT-15 colon 100% | HT29 colon 98% | SNB-19 CNS 93.5% | U251 CNS 94.7% | PC-3 prostate 82.6% | SK-MEL-5 melanoma 99.6% | UACC-62 melanoma 94.2% | LOX IMVI melanoma 96.5% | SK-MEL-28 melanoma 110% | SK-MEL-2 melanoma 107% | SN12C renal 99.9% | UO-31 renal 76% | ACHN renal 102% | CAKI-1 renal 94.5% | A498 renal 70.9% | CCRF-CEM leukemia 101% | MOLT-4 leukemia 92.3%
